Luciferase inh – Firefly luciferase inhibition profiling of diverse chemical library using quantitative high-throughput screening. Luciferin 4-monooxygenase (Photinus pyralis), P08659. purified P. pyralis luciferase, luminescence, biochemical. Potency, µM (top dose mostly 115 µM), actives largely listed as inhibitors. hit rate 2.5% among 76,000. AID 1347043, 2019; further: nearly all actives have a fitted effect of over 65% in size
Target sequence (P08659 whole entry, looked up): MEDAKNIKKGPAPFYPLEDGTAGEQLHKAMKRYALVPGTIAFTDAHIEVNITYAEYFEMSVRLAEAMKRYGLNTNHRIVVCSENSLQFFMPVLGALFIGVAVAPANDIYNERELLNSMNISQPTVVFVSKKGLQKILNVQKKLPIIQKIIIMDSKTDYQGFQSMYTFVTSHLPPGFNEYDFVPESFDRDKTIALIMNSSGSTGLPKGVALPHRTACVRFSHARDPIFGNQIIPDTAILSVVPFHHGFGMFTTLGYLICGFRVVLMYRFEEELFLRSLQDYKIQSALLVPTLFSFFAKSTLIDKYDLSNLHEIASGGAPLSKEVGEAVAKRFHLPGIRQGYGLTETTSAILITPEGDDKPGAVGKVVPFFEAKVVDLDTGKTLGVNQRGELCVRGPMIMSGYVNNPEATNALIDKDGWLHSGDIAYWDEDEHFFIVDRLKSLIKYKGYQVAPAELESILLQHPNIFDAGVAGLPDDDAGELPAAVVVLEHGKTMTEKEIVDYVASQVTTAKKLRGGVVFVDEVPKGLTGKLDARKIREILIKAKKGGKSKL
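Luminescence read by CCD imager after adding enzyme (10nM final) to wells holding compound, titrated in qHTS. Substrates 10uM each D-luciferin and ATP; buffer 50mM Tris acetate pH 7.5, 10mM Mg acetate, Tween-20, BSA.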
HEK cytotox – Cytotoxic Profiling in HEK 293 Cell Line of Diverse Libraries Using Quantitative High-Throughput Screening. HEK 293 viability, ATP luminescence (CellTiter-Glo), 48-72 h. hit rate 6.6% among 94,000. Potency, µM (doses to about 115 µM), without a hit: at the highest dose activity change, negative = cytotoxicity, usual class: inhibitors. AID 1345083, 2018; further: nearly all actives have a fitted effect of over 60% in size
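Cytotoxicity was scored by loss of ATP-coupled luminescence (CellTiter-Glo) in HEK 293 cells. Compound treatment ran 48 or 72 hr at 37 degree Celsius, 5% CO2, 95% humidity.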
NPR1 antag – Natriuretic polypeptide receptor (hNpr1) antagonism - Primary qHTS | Atrial natriuretic peptide receptor 1 (Homo sapiens), P16066 | HEK293 hNpr1 GloSensor cGMP, ANP-stimulated luminescence | Potency, µM (highest dose often 46.3 µM), without a hit: top-dose activity change, negative = inhibition, usual class: inhibitors | hit rate 1.6% among 76,000; calls by dose curve; further: nearly all actives have a fitted effect of over 60% in size
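Compound pre-incubated 30 min at room temperature on GloSensor-loaded HEK293 cells stably carrying hNpr1 and the pGS-40F cGMP biosensor. Stimulation uses hNppA at 0.1 nM final; luminescence is taken at baseline and 20 min post-agonist.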
3T3 cytotox – Cytotoxic Profiling in NIH 3T3 Cell Line of Diverse Libraries Using Quantitative High-Throughput Screening; NIH 3T3 viability, CellTiter-Glo ATP luminescence, 48-72 h; Potency, µM (highest dose often 96.7 µM), for inactives: at the top dose activity change, negative = cytotoxicity, usual class: inhibitors; hit rate 4.3% among 94,000; further: nearly all actives have a fitted effect of over 55% in size
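Mouse fibroblast NIH 3T3 cells, 400 per well, received compound via pintool and were incubated for 48 or 72 hr prior to CellTiter-Glo ATP luminescence measurement.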
An asterisk follows results filed as active; i = inactive; ? = inconclusive; / = no result shown; [ ] = remark or other dose. Sampled rows, rich in hits. Any-hit rate of the full collection: about 11%. Unless noted, the call rests on the fitted dose curve; in most records, active means well fitted curve in the direction sought with a large enough effect; inconclusive means small, poorly fitted or top-dose-only effect, or another doubt; inactive means no such curve, though single readings can be large; an effect the other way counts as inactive or inconclusive. On the % scale 0 is the no-effect control and ±100 the full control effect; potency means the concentration at half of the fitted maximal effect.

SMILES | Luciferase inh | HEK cytotox | NPR1 antag | 3T3 cytotox
O=S(=O)(NC[C@H]1C[C@@H]2CCN1C[C@@H]2CN1CCc2ccccc2C1)c1ccc(Cl)cc1 | i | 22µM* | 4% | 22µM*
O=C(Nc1ccc2n(c1=O)C[C@H]1C[C@@H]2CN(C(=O)NC2CCCCC2)C1)c1ccco1 | i | -13%[172 µM] | 2%[70.6 µM] | 89µM*
O=C(NC[C@H]1C[C@@H]2CCN1C[C@@H]2CN1CCC(Cc2ccccc2)CC1)Nc1ccccc1 | i | 32µM* | -1% | ?
Cc1nc(-c2ccc(N(C)C)cc2)cc([C@H]2CN3CC[C@H]2C[C@@H]3CNC(=O)c2ccccc2)n1 | i | ? | -2% | 45µM*
CCOC(=O)CN1C(=O)[C@@H]2[C@H](c3ccccc31)[C@@H](C(=O)OCC)[C@@H](c1ccccc1)N2C(=O)C1CC1 | / | ? | / | -34%
Cc1ccccc1CC(=O)N1CCN(C2CCN(CCC(C)C)C2=O)CC1 (configuration not stated) | i | ? | 12% | -15%
COCC(=O)N1[C@H]2CC[C@@H]1c1cnc(-c3ccccc3)nc1C2 | i | -4% | 2% | -18%
O=c1cccc2n1CC1CC2CN(Cc2cc3n(n2)CCNC3)C1 (configuration not stated) | i | -5% | 1% | -12%
COc1ccc(C(=O)N2CCC3(CC2)c2nccn2-c2ccccc2CN3C)cc1OC | i | -1% | 6% | -23%
COc1cccc(CC(=O)N2[C@H]3CC[C@@H]2c2cnc(-c4ccc(F)cc4)nc2C3)c1 | i | 32µM* | 5% | ?
CSc1cccc(NC(=O)NC[C@H]2C[C@@H]3CCN2C[C@@H]3CN(C)Cc2ccccc2)c1 | i | 28µM* | -1% | 22µM*
O=C1NC2(CCN(Cc3ccncc3)C2)OCc2ccccc21 (configuration not stated) | i | -19%[172 µM] | 15%[70.6 µM] | -20%[138 µM]
COc1cc2c(cc1OCC1CC1)NC(=O)C21CCN(Cc2ccncc2)CC1 | i | ? | 4%[70.6 µM] | -26%[138 µM]
COc1cc2c(cc1OCc1ccccc1)N([S+](=O)([O-])c1ccccc1C(F)(F)F)CC21CCN(C)CC1 | i | 20µM* | -15% | 13µM*
COc1cc2c(cc1-c1ccc(O)c(F)c1)NC(=O)C21CCN(C(C)=O)CC1 | i | -24%[172 µM] | -9%[70.6 µM] | 28µM*
CC[C@H]1CN2CC[C@H]1C[C@@H]2CNC(=O)CSCC(=O)O | i | -8%[172 µM] | -1%[70.6 µM] | 4%[174 µM]
Cc1ccc(S(=O)(=O)NC[C@H]2C[C@@H]3CCN2C[C@@H]3CN2CCCCC2)cc1 | i | ? | 4%[70.6 µM] | -23%[174 µM]
Cc1nc(-c2ccccc2Br)cc([C@H]2CN3CC[C@H]2C[C@@H]3CNC(=O)NC2CCCCC2)n1 | i | ? | 1% | ?
Cc1nc(-c2ccco2)cc([C@H]2CN3CC[C@H]2C[C@@H]3CNC(=O)NC2CCCCC2)n1 | i | ? | 1%[70.6 µM] | 100µM*
COc1ccc(-c2cc([C@H]3CN4CC[C@H]3C[C@@H]4CNC(=O)Nc3ccccc3)n(C)n2)cc1OC | i | ? | -1% | ?
COc1ccc(-c2cc([C@H]3CN4CC[C@H]3C[C@@H]4CNC(=O)c3cccs3)nc(C)n2)cc1OC | i | ? | 0% | ?
CCC(CC)c1cc([C@H]2CN3CC[C@H]2C[C@@H]3CNC(=O)C(C)(C)C)nc(-c2ccncc2)n1 | i | ? | -3% | ?
Cc1nc(-c2ccccc2)cc([C@H]2CN3CC[C@H]2C[C@@H]3CNS(C)(=O)=O)n1 | i | -21%[172 µM] | -9%[70.6 µM] | ?
CC[C@H]1CN2CC[C@H]1C[C@@H]2CNCc1ccc(C(F)(F)F)cc1 | i | ? | -1%[70.6 µM] | 89µM*
CCCNC(=O)OC[C@H]1C[C@@H]2CCN1C[C@@H]2c1cc(-c2ccc(F)cc2)nc(C)n1 | i | ? | -1%[70.6 µM] | ?
Cc1nc(-c2ccco2)cc([C@H]2CN3CC[C@H]2C[C@@H]3CNC(=O)Nc2ccccc2)n1 | i | 89µM* | -11%[70.6 µM] | ?
COc1cc2c(cc1Oc1ccccc1)NC(=O)C21CCN(c2nccs2)CC1 | i | ? | -26%[70.6 µM] | -13%[138 µM]
CN1CCN(C[C@H]2CN3CC[C@H]2C[C@@H]3CNC(=O)Nc2ccccc2)CC1 | i | 4%[172 µM] | 4%[70.6 µM] | ?
Cc1nc(-c2ccc(C(F)(F)F)cc2)cc([C@H]2CN3CC[C@H]2C[C@@H]3CNS(C)(=O)=O)n1 | i | ? | 1% | 40µM*

Compound activity from PubChem BioAssay.
